Shown are actives, neighbours in structure and some others; about 9.9% of the full set was active somewhere.
ALDH1A1 block = qHTS Assay for Inhibitors of Aldehyde Dehydrogenase 1 (ALDH1A1); Aldehyde dehydrogenase 1A1 (Homo sapiens), P00352; Purified ALDH1A1, NADH fluorescence, propionaldehyde substrate; Potency, µM (highest dose often 75.3 µM), usual class: inhibitors; 7.3% of 220,000 active; AID 1030, 2008
HPGD inh = qHTS Assay for Inhibitors of HPGD (15-Hydroxyprostaglandin Dehydrogenase); 15-hydroxyprostaglandin dehydrogenase [NAD(+)] (Homo sapiens), P15428; purified HPGD, NADH fluorescence kinetic, PGE2 substrate; Potency, µM, hits mostly inhibitors; 4.3% of 150,000 active
Target sequence (P15428 whole entry, looked up): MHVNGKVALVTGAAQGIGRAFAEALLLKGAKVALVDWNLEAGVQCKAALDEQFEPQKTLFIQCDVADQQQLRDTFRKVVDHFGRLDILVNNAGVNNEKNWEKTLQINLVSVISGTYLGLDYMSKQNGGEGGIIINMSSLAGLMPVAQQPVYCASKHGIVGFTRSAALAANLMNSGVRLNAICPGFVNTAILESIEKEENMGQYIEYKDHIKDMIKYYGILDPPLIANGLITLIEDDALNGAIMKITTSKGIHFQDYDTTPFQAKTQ
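20 nM HPGD preincubated 15 min at room temperature with compound in 50 mM Tris-HCl pH 8, 0.01% Tween 20. Started with 1 mM NAD+ and 30 uM prostaglandin E2; NADH fluorescence (360/450 nm) read 5 times over 30-s intervals, last minus first.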
Tau fluor counter = Counterscreen qHTS for Inhibitors of Tau Fibril Formation, Fluorescence Polarization. tau K18 P301L Alexa594 fluorescence, heparin fibrillization. Potency, µM (highest dose often 57.7 µM). 0.93% of 280,000 active. AID 1463, 2008; active means well fitted curve in the direction sought with a large enough effect; inconclusive means small, poorly fitted or top-dose-only effect, or another doubt; inactive means no such curve, though single readings can be large; an effect the other way counts as inactive or inconclusive; further: nearly all actives have a fitted effect of over 55% in size
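Human tau K18 P301L (15 uM unlabeled, 0.24 uM Alexa 594-labeled) in 100 mM sodium acetate pH 7 with 20 uM heparin, 6 hr at 37 C. ThT 30 uM added, 1 hr ambient; Alexa 594 FP and total fluorescence read at 555/632 nm.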
Tau FP inhib = qHTS for Inhibitors of Tau Fibril Formation, Fluorescence Polarization; Microtubule-associated protein tau (Homo sapiens), P10636; K18 P301L tau heparin fibrillization, Alexa594 FP, 6 h; Potency, µM (highest dose often 57.7 µM), most hits filed as inhibitors; 0.39% of 280,000 active; AID 1468, 2008; active means well fitted curve in the direction sought with a large enough effect; inconclusive means small, poorly fitted or top-dose-only effect, or another doubt; inactive means no such curve, though single readings can be large; an effect the other way counts as inactive or inconclusive; further: nearly all actives have a fitted effect of over 55% in size
Target sequence (P10636 561-689 P618L limits assumed): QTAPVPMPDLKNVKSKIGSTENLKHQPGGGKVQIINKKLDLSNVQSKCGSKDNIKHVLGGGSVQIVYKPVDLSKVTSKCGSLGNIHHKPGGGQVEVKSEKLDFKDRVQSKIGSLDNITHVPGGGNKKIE
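Compound effects on tau fibrillization are measured by Alexa 594 fluorescence polarization (ex 555, em 632 nm). K18 P301L tau is used at 15 uM with 0.24 uM labeled tracer, and 20 uM heparin induces aggregation over 6 hr at 37 C.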
JMJD2E inh = qHTS Assay for Inhibitors of Human Jumonji Domain Containing 2E (JMJD2E); AID 2147, 2009; Potency, µM (series often up to 57.1 µM), most hits filed as inhibitors; Lysine-specific demethylase 4E (Homo sapiens), B2RXH2; 1.6% of 230,000 active; JMJD2E catalytic domain, FDH-coupled NADH fluorescence (FDH is formaldehyde dehydrogenase); further: nearly all actives have a fitted effect of over 50% in size
Target sequence (B2RXH2 1-337 limits assumed): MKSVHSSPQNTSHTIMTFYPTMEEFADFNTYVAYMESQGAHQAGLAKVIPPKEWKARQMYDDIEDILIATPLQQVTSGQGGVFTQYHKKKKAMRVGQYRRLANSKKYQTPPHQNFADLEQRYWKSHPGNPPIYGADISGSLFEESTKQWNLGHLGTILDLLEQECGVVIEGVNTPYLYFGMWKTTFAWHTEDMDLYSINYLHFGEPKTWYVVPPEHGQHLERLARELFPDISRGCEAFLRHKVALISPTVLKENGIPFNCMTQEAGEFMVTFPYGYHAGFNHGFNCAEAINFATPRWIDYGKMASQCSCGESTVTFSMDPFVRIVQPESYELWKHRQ
Tau fibril ThT = qHTS for Inhibitors of Tau Fibril Formation, Thioflavin T Binding; AID 1460, 2008; Potency, µM (highest dose often 57.4 µM), hits mostly inhibitors; recombinant tau K18 P301L (four-repeat tau fragment), heparin-induced fibrillization, ThT fluorescence; Microtubule-associated protein tau (Homo sapiens), P10636; 2.1% of 270,000 active; active means well fitted curve in the direction sought with a large enough effect; inconclusive means small, poorly fitted or top-dose-only effect, or another doubt; inactive means no such curve, though single readings can be large; an effect the other way counts as inactive or inconclusive; further: nearly all actives have a fitted effect of over 55% in size
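Aggregation was driven by heparin (20 uM final) acting on recombinant tau […] bearing P301L in 100 mM sodium acetate pH 7; fibrils were detected with Thioflavin T.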
Numbers stand for hits; . = inactive; ? = inconclusive; / = no result shown; ! = repeats disagree; [ ] = another dose, or the depositor's remark. Unless noted, the call rests on the fitted dose curve; in most records, active means well fitted inhibition curve with a large enough effect (not every such curve was filed as active); inconclusive means small, poorly fitted or top-dose-only effect, or another doubt; inactive means no such curve, though single readings can be large or run the other way.

SMILES | ALDH1A1 block | HPGD inh | Tau fluor counter | Tau FP inhib | JMJD2E inh | Tau fibril ThT
Cc1cc(NC(=O)CSc2ncnc3sc(C)c(C)c23)no1 | . | / | . | . | . | .
CNC(=S)Nc1ccc(OCc2ccccc2)cc1 | 32µM | / | . | . | . | .
COc1ccc(/C=C/C(=O)c2ccccc2O)cc1CN1CCOCC1 | . | . | . | . | . | .
Cn1c(=O)c2c(nc(CN3CCC(C(N)=O)CC3)n2Cc2ccccc2Cl)n(C)c1=O | 13µM | . | . | . | . | .
O=C(CNC1CCCCC1)Nc1cc(S(=O)(=O)N2CCOCC2)ccc1Cl | . | / | . | . | . | .
Cc1ccc([N+](=O)[O-])cc1S(=O)(=O)NCCc1c(C)[nH]c2c(C)cccc12 | . | . | . | . | . | .
O=C(CCn1c(=O)c2ccccc2n(Cc2ccccc2)c1=O)NCc1ccc2c(c1)OCO2 | . | . | . | . | . | .
O=C(Nc1ccc(F)cc1Cl)c1ccc2c(=O)n3c(nc2c1)CCCCC3 | . | . | . | . | . | .
NC(=O)c1ccc[n+]([C@@H]2O[C@H](COP(=O)([O-])OP(=O)(O)OC[C@H]3O[C@@H](n4cnc5c(N)ncnc54)[C@@H](O)[C@@H]3O)[C@@H](O)[C@@H]2O)c1 | . | . | / | / | . | /
O=C(O)c1cnc(-c2ccccc2)nc1Sc1ccccc1 | . | 14.1µM | . | . | . | .
Cc1ccccc1N1C(=O)c2sc3nc4c(c(=O)n3c2C1=O)CCC4 | 28µM | 32µM | . | ? | . | ?
CCCN(C(=O)c1c(C)oc2ncnc(N3CCOCC3)c12)c1ccc(Cl)c(Cl)c1 | / | / | . | . | / | .
Cc1cccc(NC(=O)c2ccc(NCCc3ccccc3)c([N+](=O)[O-])c2)c1 | . | . | . | . | . | .
O=S(=O)(CCN1C=CC(C(F)(F)F)=NCC1)c1ccc(F)cc1 | ? | / | . | . | . | .
CC(C)C(=O)N1CCN(c2ccc([N+](=O)[O-])c(NC(C)c3ccccc3)c2)CC1 (centres undefined) | 22µM | . | . | . | . | 16µM
COc1ccccc1C(=O)NCc1ccncc1 | . | . | . | . | . | .
CN(CCNC(=O)CCNC(=O)Cn1ccc2ccccc2c1=O)Cc1ccccc1 | . | / | 15.8µM[quencher] | 22.4µM | . | .
COc1ccccc1NC(=O)c1ccc(-n2cccn2)c([N+](=O)[O-])c1 | 25µM | / | . | . | . | ?
Cc1c(Cl)cccc1NC(=O)c1cnc2sc(N3CCCC3)nn2c1=O | / | / | . | . | / | .
CC1(C)Oc2ccc(NC(=O)C3COc4ccccc4O3)cc2O1 (centres undefined) | 0.0355µM | 20µM | . | . | . | ?
CN1CCN(C(=O)c2ccc(-n3c(=O)c(=O)[nH]c4ccccc43)cc2)CC1 | . | . | / | / | / | /
COc1cc(C(=O)N2CCN(c3ccc(Nc4ccccc4)nn3)CC2)cc(OC)c1OC | / | / | . | . | / | ?
CSc1ccc2c(c1)N(CC[C@H]1CCCCN1C)c1ccccc1S2 | . | . | / | / | . | /
CC(=O)N1CCN(c2ccc(NCc3ccccc3)cc2)CC1 | . | . | . | . | . | ?
CCN(CC)C(=O)c1sc(NC(=O)c2ccoc2C)c(C(=O)OC)c1C | 22µM | 14µM | . | . | . | ?
SMILES | ALDH1A1 block | HPGD inh | Tau fluor counter | Tau FP inhib | JMJD2E inh | Tau fibril ThT
CCOC(=O)c1c(-c2ccccc2)csc1NC(=O)c1cc(-c2cccc(Cl)c2)on1 | / | / | . | . | / | .
Cc1ccc(NC(=O)c2sc3ncn(Cc4cccc(F)c4)c(=O)c3c2C)c(Br)c1 | / | / | . | . | / | .
CCCCCc1nnc(NC(=O)C2CCCO2)s1 (centres undefined) | ? | . | . | . | . | .
COC(=O)C1C2C=CC3(CN(CCc4ccccc4)C(=O)C13)O2 (centres undefined) | . | . | . | . | . | .
COc1ccc2sc(NC(=O)CC(C)C)nc2c1 | 25µM | . | . | . | . | .
O=C(COC(=O)CNC(=O)c1cccc([N+](=O)[O-])c1)NCc1ccco1 | . | / | . | . | . | .
COC(=O)CCC(=O)Nc1cc(S(=O)(=O)Nc2ccc(Cl)cc2)ccc1N1CCOCC1 | 20µM | ? | . | . | . | .
COC(=O)c1ccc(CSc2nc3ccccc3c(=O)n2-c2ccccc2)o1 | 25.1µM | . | . | . | . | ?
Cn1cccc1/C=C1\SC(=S)N(NC(=O)c2ccccc2)C1=O | . | . | ? | . | . | 11.2µM
COc1ccc(-n2c(=O)c(C)nc3cncnc32)cc1 | 25.1µM | . | / | / | / | /
COc1ccc(OC)c2c1C(=O)c1ccccc1C2=O | 7.94µM | . | . | ? | ? | 35.5µM
Clc1ccccc1-c1nnn(Cc2ccc(-c3nn[nH]n3)cc2)n1 | 15.8µM | 12.6µM | . | . | . | .
O=C(CCS(=O)(=O)c1cc(Br)cc2c1N(C(=O)C1CC1)CC2)N1CCN(c2cccc(C(F)(F)F)c2)CC1 | / | / | . | . | / | ?
Cc1cc(C)nc(NS(=O)(=O)c2ccc(N/C=C/C(=O)c3ccc(Cl)cc3)cc2)n1 | . | . | . | . | 22.4µM | .
O=C(N/N=C/c1ccccc1Cl)c1[nH]c2ccc(Br)cc2c1-c1ccccc1 | ? | . | ? | ? | . | .
O=C(CSc1nc2c(c(=O)[nH]1)CCC2)Nc1cccc(O)c1 | / | / | . | . | / | .
Cc1oc(-c2ccc(C(=O)Nc3cccc(C(F)(F)F)c3)cc2)nc1CSc1ccccc1 | / | / | ? | 14.1µM | / | .
Cc1cc(C(F)(F)F)nc(SCCN2CCOCC2)c1C#N | 22µM | / | . | . | . | .
O=C(NC(Cc1c[nH]c2ccccc12)C(=O)OCC(=O)c1cccc2ccccc12)c1cccs1 (centres undefined) | . | . | ? | . | . | .
CC1(C)CC(=O)c2sc(NC(=O)c3ccco3)nc2C1 | 22.4µM | . | . | . | . | .
Cc1ccc(SCC(=O)Nc2ccc3oc(-c4cccc(Cl)c4)nc3c2)cc1 | / | / | . | . | / | .
O=C(Cc1ccccc1)N1CCN(C(=O)c2ccco2)CC1 | 20µM | . | . | . | . | .
Cc1cc(C)c2nc(NC(=O)c3ccc4c(=O)n5c(nc4c3)CCCCC5)sc2c1 | ? | . | . | . | ? | ?
O=C1S/C(=C\c2ccc(O)c([N+](=O)[O-])c2)C(=O)N1c1ccccc1Cl | 0.447µM | / | ? | . | . | 6.31µM
S=c1[nH]nc(Nc2cccc3ccccc23)s1 | / | / | ? | . | 25µM | ?
O=c1cc(-c2ccc(O)c(O)c2)oc2cc(OC3OC(CO)C(O)C(O)C3O)cc(O)c12 (centres undefined) | ? | . | ? | . | 11.2µM | ?

Assay outcomes from PubChem BioAssay.
